Test results reported in PubChem BioAssay AID1159580 (chemical genetic matrix, 2015).
Values joined by “and” are separate entries in the source; they are usually repeats but may differ in a detail not shown here. Identical values can stand only once. Out of some 5,500 compounds screened, about 2,000 (36%) were called active. Roughly 18% stayed inconclusive and do not appear here. Rule as the data show it: active = normalized growth mostly below about 0.91 (no sharp cut-off); inconclusive = no clear call, values can overlap the other calls; inactive = mostly above about 0.92. This is one part of the list.

Assay: chemical genetic growth profiling, strain panel (AID 1159580);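 also: tested at 20 µM; growth read once vehicle control cultures reached saturation at 30 °C; 1 = growth at the plate median or of vehicle wells; lower values mean less growth of the strain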
Settings: S. cerevisiae deletion strains, growth OD

Measured: normalized growth

O=C1C=CC(=C(c2ccc(O)cc2)c2ccc(O)cc2)C=C1
inactive: locus YAL013W, strain DEP1, hits give low values 0.985 | locus YAL021C, strain ccr4, hits give low values 1 | locus YAL026C, strain drs2, hits give low values 0.972 | locus YAL030W, strain snc1, hits give low values 1 | locus YBL061C, strain skt5, hits give low values 0.982 | locus YBR009C, strain hhf1, hits give low values 0.981 | locus YBR021W, strain FUR4, hits give low values 0.992 | locus YBR023C, strain chs3, hits give low values 0.968 | locus YBR171W, strain sec66, hits give low values 0.968 | locus YBR229C, strain ROT2, hits give low values 0.991 | locus YBR231C, strain swc5, hits give low values 0.987 | locus YBR279W, strain paf1, hits give low values 0.99 | locus YCL011C, strain gbp2, hits give low values 0.972 | locus YCL016C, strain dcc1, hits give low values 1.01 | locus YCL029C, strain bik1, hits give low values 0.99 | locus YCL069W, strain vba3, hits give low values 0.959 | locus YCR088W, strain abp1, hits give low values 0.975 | locus YDL005C, strain med2, hits give low values 0.977 | locus YDL035C, strain GPR1, hits give low values 1 | locus YDL040C, strain nat1, hits give low values 0.991 | locus YDL074C, strain BRE1, hits give low values 1.06 | locus YDL101C, strain DUN1, hits give low values 1 | locus YDL134C, strain PPH21, hits give low values 0.998 | locus YDL185W, strain tfp1, hits give low values 1 | locus YDL192W, strain arf1, hits give low values 0.982 | locus YDR001C, strain nth1, hits give low values 0.975 | locus YDR069C, strain doa4, hits give low values 0.952 | locus YDR101C, strain arx1, hits give low values 0.995 | locus YDR137W, strain rgp1, hits give low values 0.988 | locus YDR150W, strain NUM1, hits give low values 1.01 | locus YDR159W, strain sac3, hits give low values 0.972 | locus YDR162C, strain NBP2, hits give low values 1.01 | locus YDR195W, strain ref2 0.927 | locus YDR297W, strain sur2, hits give low values 0.987 | locus YDR318W, strain mcm21, hits give low values 0.982 | locus YDR334W, strain swr1, hits give low values 0.962 | locus YDR335W, strain msn5, hits give low values 0.968 | locus YDR388W, hits give low values 0.972 | locus YDR392W, strain spt3, hits give low values 0.986 | locus YDR502C, strain sam2, hits give low values 1 | locus YEL003W, strain gim4, hits give low values 0.974 | locus YEL037C, strain rad23, hits give low values 0.973 | locus YEL061C, strain CIN8 (second series), hits give low values 0.938 | locus YEL061C, strain CIN8, hits give low values 1.01 | locus YER015W, strain faa2, hits give low values 0.99 | locus YER016W, strain bim1, hits give low values 0.983 | locus YER110C, hits give low values 0.976 | locus YER111C, strain swi4, hits give low values 0.969 | locus YER155C, strain BEM2 (second series), hits give low values 1.01 | locus YER155C, strain BEM2, hits give low values 0.997 | locus YER167W, strain BCK2, hits give low values 0.993 | locus YFR010W, strain ubp6, hits give low values 0.945 | locus YGL078C, strain dbp3, hits give low values 0.994 | locus YGL086W, strain mad1, hits give low values 0.986 | locus YGL167C, strain pmr1, hits give low values 0.994 | locus YGL173C, strain kem1, hits give low values 0.98 | locus YGL227W, strain vid30, hits give low values 0.971 | locus YGL240W, strain doc1, hits give low values 0.983 | locus YGL248W, strain PDE1, hits give low values 0.991 | locus YGL253W, strain hxk2, hits give low values 0.967 | locus YGR078C, strain PAC10, hits give low values 1.03 | locus YGR135W, strain pre9, hits give low values 1 | locus YGR229C, strain SMI1, hits give low values 1.02 | locus YGR252W, strain gcn5, hits give low values 0.97 | locus YHR013C, strain ard1, hits give low values 0.985 | locus YHR027C, strain rpn1, hits give low values 1 | locus YHR030C, strain SLT2, hits give low values 0.994 and 1.04 | locus YHR079C, strain IRE1 (second series), hits give low values 0.989 | locus YHR079C, strain IRE1, hits give low values 1.05 | locus YHR094C, strain hxt1, hits give low values 0.989 | locus YHR129C, strain ARP1, hits give low values 0.994 | locus YHR142W, strain chs7, hits give low values 0.962 | locus YHR200W, strain rpn10, hits give low values 0.988 | locus YIL066C, strain RNR3, hits give low values 0.992 | locus YIL073C, strain SPO22, hits give low values 0.976 | locus YIL125W, strain kgd1, hits give low values 0.995 | locus YIR030C, strain dcg1, hits give low values 0.986 | locus YJL092W, strain hpr5, hits give low values 0.953 | locus YJL095W, strain BCK1 (second series), hits give low values 0.975 | locus YJL095W, strain BCK1, hits give low values 1.03 and 1.02 | locus YJL115W, strain asf1, hits give low values 0.966 | locus YJL129C, strain trk1, hits give low values 0.965 | locus YJL134W, strain LCB3, hits give low values 0.994 | locus YJL154C, strain vps35, hits give low values 0.98 | locus YJL164C, strain tpk1, hits give low values 1 | locus YJL166W, strain qcr8, hits give low values 0.984 | locus YJL168C, strain set2, hits give low values 0.98 | locus YJL187C, strain SWE1 (second series), hits give low values 0.998 | locus YJL187C, strain SWE1, hits give low values 0.993 | locus YJR043C, strain POL32, hits give low values 1.04 | locus YJR066W, strain TOR1, hits give low values 0.979
